# Sampled rows, rich in hits. Any-hit rate of the full collection: about 0.91%.
# TexasRed fluor: counter-screen for TRb-SRC2 inhibitors: fluorescence interference | TRb/SRC2 Texas Red total fluorescence interference | Potency, µM (top dose mostly 106 µM), for inactives: at the top dose fluorescence change, negative = quenching | 0.29% of 280,000 active | AID 1479; active means well fitted curve in either direction with a large enough effect; inconclusive means small, poorly fitted or top-dose-only effect
#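 Human TRβ ligand-binding domain (0.6 uM) and Texas Red SRC2 peptide (20 nM) in Tris buffer with 1 uM T3 and 5% DMSO were incubated with pinned compound for 5 hr at ambient temperature. Total fluorescence was computed as S + 2P (555/632 nm).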
# TRb SRC2 PPI: inhibitors of human thyroid hormone receptor beta-SRC2 interaction; TRbeta-SRC2 peptide binding, fluorescence polarization; receptor liganded with 1 µM T3; Potency, µM (top dose mostly 106 µM), without a hit: at the top dose activity change, negative = inhibition, hits mostly inhibitors; AID 1469; 0.065% of 280,000 active; P10828;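 further: plate controls were bound peptide for no effect and peptide without receptor for full effect; nearly all actives have a fitted effect of over 50% in size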
#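 Human TRb LBD (0.6 uM) plus Texas Red-labeled SRC2 peptide (20 nM), 1uM T3, 5% DMSO, 5 hr at ambient temperature. Decreased polarization (555/632 nm) flags inhibition; data normalized to free and bound peptide controls.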
# WRN inhibitor: inhibitors of human WRN helicase | Q14191 | WRN helicase unwinding, fluorescent forked duplex, kinetic | Potency, µM (highest dose often 114 µM), for inactives: top-dose activity change, negative = inhibition, hits mostly inhibitors | 0.46% of 360,000 active; further: nearly all actives have a fitted effect of over 55% in size
#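 WRN at 20 nM final preincubated with compound 15 min at room temperature; reaction started with 100 nM fluorophore/quencher forked duplex oligonucleotide and 2 mM ATP final. Unwinding followed kinetically by red fluorescence (ex 525, em 598 nm).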
# RECQ1 inh: blocks DNA unwinding by human RECQ1. P46063. RECQ1 DNA unwinding, red fluorescence kinetic read. Potency, µM (doses to about 57.3 µM), inactives show at the top dose activity, negative = inhibition, most hits filed as inhibitors. 0.54% of 240,000 active;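 further: plate controls were vehicle for no effect and no enzyme for full effect; nearly all actives have a fitted effect of over 30% in size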
# Target sequence (P46063 whole entry, looked up): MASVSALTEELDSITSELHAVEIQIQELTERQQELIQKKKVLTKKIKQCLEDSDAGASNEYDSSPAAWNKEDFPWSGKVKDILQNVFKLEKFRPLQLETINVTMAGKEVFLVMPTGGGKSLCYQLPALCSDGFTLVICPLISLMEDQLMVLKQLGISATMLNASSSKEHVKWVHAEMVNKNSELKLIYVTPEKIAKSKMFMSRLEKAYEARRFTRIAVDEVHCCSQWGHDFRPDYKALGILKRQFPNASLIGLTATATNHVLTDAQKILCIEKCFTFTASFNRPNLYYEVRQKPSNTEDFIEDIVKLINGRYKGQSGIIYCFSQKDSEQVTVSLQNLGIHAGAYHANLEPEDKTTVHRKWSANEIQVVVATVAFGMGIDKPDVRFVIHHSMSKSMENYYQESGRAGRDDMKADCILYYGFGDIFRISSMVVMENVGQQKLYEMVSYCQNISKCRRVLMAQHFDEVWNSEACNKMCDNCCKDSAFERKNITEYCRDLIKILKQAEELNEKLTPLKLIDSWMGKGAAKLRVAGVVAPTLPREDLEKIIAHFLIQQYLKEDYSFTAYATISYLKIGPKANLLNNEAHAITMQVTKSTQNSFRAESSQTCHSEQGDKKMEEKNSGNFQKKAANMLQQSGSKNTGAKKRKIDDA
#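 50 nM RECQ1T1 preincubated 15 min with compound in Tris pH 8.0 buffer with MgCl2, DTT, Tween-20 and 2.5 ug/ml poly(dI-dC); started with 200 nM TAMRA/BHQ-2 forked duplex and 2 mM ATP. Unwinding read as fluorescence (525/598 nm), two reads 2 h apart.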
# BLM helicase inh: inhibitors of human Bloom syndrome helicase BLM | recombinant BLM DNA unwinding, fluorescence dequenching | 0.2% of 350,000 active | P54132 | Potency, µM (highest dose often 56.1 µM), for inactives: top-dose activity change, negative = inhibition, usual class: inhibitors | AID 2528;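 further: plate controls were vehicle for no effect and no enzyme for full effect; nearly all actives have a fitted effect of over 35% in size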
# APE1 inh: blocks human APE1 abasic DNA cleavage. AID 2517. 0.35% of 350,000 active. recombinant APE1, TAMRA/BHQ-2 abasic DNA cleavage fluorescence. Potency, µM (highest dose often 65.8 µM), for the others: at the top dose activity change, negative = inhibition, actives largely listed as inhibitors. P27695;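 further: plate controls were vehicle for no effect and reference inhibitor for full effect; nearly all actives have a fitted effect of over 55% in size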
#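 Activity was derived from the fluorescence gain between first and third kinetic reads (60 s intervals, ex 525/em 598 nm) after 50 nM THF-abasic TAMRA/BHQ-2 duplex was added to 0.75 nM APE1 preincubated 15 min with compound.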
# Starred values were filed as active, the others as inactive; i = inactive; ? = inconclusive; . = no result shown; [ ] = remark or other dose. Unless noted, the call rests on the fitted dose curve; in most records, active means well fitted curve in the direction sought with a large enough effect; inconclusive means small, poorly fitted or top-dose-only effect, or another doubt; inactive means no such curve, though single readings can be large; an effect the other way counts as inactive or inconclusive. Unless noted, on the % scale 0 is the no-effect control and ±100 the full control effect; potency means the concentration at half of the fitted maximal effect.
SMILES,TexasRed fluor,TRb SRC2 PPI,WRN inhibitor,RECQ1 inh,BLM helicase inh,APE1 inh
CCOC(=O)CCS(=O)(=O)c1nc(-c2ccccc2)cc(C(F)(F)F)n1,2%,-8%,?,-1%,-7%,-2%
Cn1cc(/C=C2\SC(=S)N(NC(=O)c3cccc(Cl)c3)C2=O)c2ccccc21,4%,-4%,20µM*,11%,-5%,0%
Cc1ccc(S(=O)(=O)N(CC(=O)O)Cc2ccco2)cc1,-3%,0%,-32%,-19%,-3%,14µM*
Cc1ccc(CNC(=O)c2ccc(-n3cccc3)cc2)cc1,-9%,-2%,40µM*,?,?,?
CCc1cc(=O)oc2c(CN3CCCC3)c(O)c(Cl)cc12,-1%,0%,-4%,i,2%,12%
CCOc1cc(CNc2ccc(O)cc2)ccc1OCc1ccc(Cl)cc1Cl,19%,28µM*,?,-15%,?,?
CC1=CCC2C(=O)N(C(C)c3ccccc3)C(=O)C2C1 (stereo unspecified),-2%,-3%,0%,-14%,0%,9%
O=C1NC(=S)N/C1=C/c1cccn1-c1ccc([N+](=O)[O-])cc1,-12%,-3%,-7%,28µM*,-18%,?
Cc1ccccc1-c1cc2nc(C)c(Cl)c(=O)n2[nH]1,.,.,-18%,.,.,.
FC(F)(F)c1ccccc1-c1nc(N2CCOCC2)c2ccccc2n1,.,.,.,-1%,-11%,25µM*
Cc1ccc(C(=O)NCC(=O)Nc2ncccc2C)s1,.,.,1%,.,.,70%
COC(=O)c1ccc([C@H]2Nc3ccc(S(=O)(=O)Nc4ccc(F)cc4)cc3[C@H]3C=CC[C@H]32)cc1,-2%,1%,.,.,-21%,.
Cc1cccc(Cn2cnc3c(cnn3C(C)(C)C)c2=O)c1F,.,.,.,.,.,-5%
Cc1ccccc1NS(=O)(=O)c1ccc2[nH]cc(C(=O)N(C)Cc3ccco3)c(=O)c2c1,0%,6%,-24%,32µM*,-2%,35µM*
CCOc1ccc(NC(=O)Cn2nc(Cc3cccnc3)c3ccccc3c2=O)cc1,-2%,-8%,.,.,-11%,.
CCOc1ccc(NCc2cccn2-c2nnc(N3CCC(C(=O)NCCc4ccc(OC)c(OC)c4)CC3)s2)cc1,35µM*[quencher],-8%,.,.,-8%,.
O=C(NNC(=O)c1cc2cc3ccccc3nc2s1)c1ccc(F)cc1,.,.,-23%[57.1 µM],-1%,-24%,6.3µM*
CCOC(=O)c1cc(-c2ccc(OC)cc2)n(CCC(=O)NCCc2ccccc2)c1C,0%,-1%,.,.,-6%,.
O=C(N[C@H]1C/C=C\C[C@@H](CC(=O)N(CCO)Cc2ccccc2)C(=O)N2CCC[C@@H]2COC1=O)OCC1c2ccccc2-c2ccccc21,.,.,-4%,.,.,11µM*
C#CCOCCOCCOCCNc1nc(N2CCN(C(=O)CCCCCCCCCCNC(=O)[C@H](CCCCN)n3cc(C[C@@H](C)CC)nn3)CC2)nc(N2CCN(C(=O)CCCCCCCCCCNC(=O)[C@H](CCCN=C(N)N)n3cc(C[C@@H](C)CC)nn3)CC2)n1,.,.,32µM*,.,.,?
CCc1ccccc1NC(=O)CN1C(=O)c2cccnc2Oc2ccc(Cl)cc21,14µM*[quencher],-6%,.,.,-4%,.
Cc1ccc(CNC(=O)CC(C)S(=O)(=O)c2ccc3c(c2)NC(=O)CO3)cc1 (stereo unspecified),.,.,2%,.,2%,23%
O=C(O)c1ccccc1NC(c1ccccc1)c1ccc2cccnc2c1O (stereo unspecified),.,.,14µM*,.,.,.
O=C(NCCCN1CCN(c2ccccc2F)CC1)c1sc2ncccc2c1-n1cccc1,-3%,10%,.,.,0%,.
O=C(CSc1nc(-c2ccc(F)cc2)nc2c1Cc1ccccc1O2)Nc1ccc(F)cc1,.,.,.,.,.,14%
SMILES,TexasRed fluor,TRb SRC2 PPI,WRN inhibitor,RECQ1 inh,BLM helicase inh,APE1 inh
O=C(CN1C(=O)S/C(=C\c2ccc(-c3cc(C(=O)O)ccc3Cl)o2)C1=O)Nc1ccc2c(c1)OCO2,.,.,.,.,10µM*,6.7µM*
N#Cc1c(N2CCCC2)nc(N)c2c(N)nc(N3CCCC3)cc12,-2%,?,-2%[11.6 µM],?,2.8µM*,?
O=C(N/N=C/c1cccc2ccccc12)c1ccncc1,.,.,11%,.,-11%,-1%
Cc1ccc([C@H]2C[C@H](n3cc(-c4ccc(F)cc4)nn3)[C@@H](O)CN2C(=O)C2CCCCC2)cc1,.,.,-5%,.,.,.
O=C(O)Cc1ccc(-n2cccc2)cc1,0%,-5%,40µM*,-1%,-19%,-11%
COc1ccc(S(=O)(=O)Nc2cc(SCC(=O)O)c(O)c3ccccc23)cc1,.,.,79µM*,.,-21%,26%
CSc1nc2ccc3nc(NC(=O)C4COc5ccccc5O4)sc3c2s1 (stereo unspecified),0%,0%,-5%,i,-5%,?
CC(Oc1ccc(F)cc1)C(=O)N1CCC(c2nc3ccccc3s2)CC1 (stereo unspecified),-51%,1%,.,.,-1%,.
COc1ccc(C(=O)Nc2cccc(-c3nc4cccnc4s3)c2C)c(OC)c1,100µM*[quencher],-13%,.,.,-2%,.
CC1CCCCC12NC(=O)N(CC(=O)N1CCN(S(=O)(=O)c3ccc4c(c3)CCC4)CC1)C2=O (stereo unspecified),.,.,2%,.,.,-5%
CC[C@H](C)[C@H]1O[C@]2(CC[C@@H]1C)C[C@@H]1C[C@@H](C/C=C(\C)[C@@H](O[C@H]3C[C@H](OC)[C@@H](O[C@H]4C[C@H](OC)[C@@H](O)[C@H](C)O4)[C@H](C)O3)[C@@H](C)/C=C/C=C3\CO[C@@H]4[C@H](O)C(C)=C[C@@H](C(=O)O1)[C@]34O)O2,.,.,.,.,.,10%
CCC(C)OC(=O)N1CCCCC1CCO (stereo unspecified),-10%[201 µM],-8%[201 µM],.,.,.,.
O=C(N/N=C/c1cn(-c2cccs2)nc1-c1ccccc1)c1ccccc1O,0%,4%,-31%[57.1 µM],-2%,20µM*,2%
O=C(COC(=O)c1cc(-c2ccc(Cl)s2)nc2ccccc12)NCc1ccco1,1%,1%,35µM*,13%,-4%,-6%
Cc1ccc2nc(/C(C#N)=C/c3ccc(-c4ccc(F)cc4F)o3)[nH]c2c1,-29%,-2%,.,.,-27%,.
O=C(Nc1cc(C(=O)Nc2ccccc2C(=O)O)cc(C(=O)Nc2ccccc2C(=O)O)c1)c1ccccc1,.,.,40µM*,.,-8%,0%
COc1cc(C(Nc2ccccn2)c2ccc3ccc(C)nc3c2O)cc(OC)c1O (stereo unspecified),0%,-4%,32µM*,8%,-3%,22%
CCOc1ccccc1Nc1nnc(SCC(=O)Nc2ccc3[nH]c(=O)[nH]c3c2)s1,-6%,-6%,-17%,i,-14%,-11%
CCCCN(C(=O)CN1CC(C)OC(C)C1)c1c(N)n(CC(C)C)c(=O)[nH]c1=O (stereo unspecified),3%,4%,-4%,-5%,3%,18%
O=C1c2ccccc2NC(c2cccc(F)c2)N1Cc1ccco1 (stereo unspecified),1%,0%,-22%,-19%,?,7.9µM*
Cn1cc(/C=C2\SC(=S)N(NC(=O)c3ccccc3)C2=O)c2ccccc21,?,18µM*,42%,32µM*,-8%,-4%
O=C1NC(=S)N(C(=O)c2ccc(F)cc2)/C1=C/c1ccccc1,9%,2%,-33%,0%,22µM*,6%
CC(=O)N1CCSc2ccc(S(=O)(=O)Nc3ccccc3C)cc21,.,.,0%,.,-1%,66%
CC(C)(C)c1ccc(C(=O)NCC(=O)N2CCCCCC2)cc1,.,.,-4%,.,0%,9%[12.4 µM]
Cc1oc(-c2ccc(F)cc2)cc1-c1nn2c(-c3ccoc3C)nnc2s1,-11%,-8%,?,?,?,?
